# In PubChem BioAssay (EPA / NIEHS):
# Where “and” joins values, the source holds several entries; their conditions need not be identical. Identical values can stand only once. Results filed as inconclusive are left out. Calls of active or inactive are those of the source. How the source made its calls, unless noted: active means hit-call score of the fitted dose curve at least 0.9, where 1 is the maximum; inconclusive means response in the unintended direction; inactive means score below 0.9.
# Columns and labels:
# [1] = biological target: human CYP2C9, CYP2C9 (gene 1559) (UniProt P11712); test: NVS_ADME_hCYP2C9: NovaScreen (NVS) CYP450-related Enzyme Activity (ADME) Assay for human CYP2C9 (AID 2283108)
# Outline: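 Cell-free assay of recombinant human CYP2C9 produced in Sf9 cells, with enzyme activity read by fluorescence intensity 0.75 h after compound addition. Loss of signal versus an acetonitrile negative control indicates inhibition. Primary screen used 10 uM in duplicate; actives were retested in concentration series.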
# [2] = biological target: Cytochrome P450 2C19 (Homo sapiens) (UniProt P33261); test: NVS_ADME_hCYP2C19: NovaScreen (NVS) CYP450-related Enzyme Activity (ADME) Assay for human CYP2C19 (AID 2283113);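 further: potency for inhibition seen as loss of fluorescent signal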
# Outline: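 Recombinant insect-cell-expressed enzyme, fluorescent substrate, 1 h after chemical addition, fluorescence intensity. Baseline = acetonitrile vehicle; activity scored as signal loss. Primary HTS single concentration 10 uM, duplicate; actives retested in concentration series.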
# [3] = biological target: human Peroxisome Proliferator-activated Receptor alpha (PPARa), PPARA (gene 5465) (UniProt Q07869); test: NVS_NR_hPPARa: NovaScreen (NVS) Nuclear Receptor Binding Assay for human Peroxisome Proliferator-activated Receptor alpha (PPARa) (AID 2283359);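 further: activity means loss of TR-FRET signal versus DMSO baseline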
# Outline: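 Cell-free binding assay with extracted human protein, read by TR-FRET 1 h after chemical dosing. Loss of signal relative to DMSO baseline indicates binding. Primary screen used duplicate single concentration (25 uM); actives followed up in concentration series.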
# [4] = CEETOX_H295R_11DCORT_noMTC: CeeTox H295R High-throughput Steroidogenesis Assay for 11-Deoxycortisol (11DCORT), maximum tolerated concentration (MTC) filtered results only (AID 2283911; active means hit-call score of the fitted dose curve at least 0.9, where 1 is the maximum; inactive means score below 0.9); settings: actives raise or lower the signal
# Outline: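 H295R, OECD 456-based; 10 uM forskolin 48 h → compound (0.1% DMSO) 48 h → medium extracted, 11DCORT by LC-MS/MS. Gain/loss vs DMSO control, all concentrations kept regardless of MTT viability.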
# [5] = CEETOX_H295R_OHPREG_noMTC: CeeTox H295R High-throughput Steroidogenesis Assay for OH-Pregnenolone (OHPREG), maximum tolerated concentration (MTC) filtered results only (AID 2283912; active means hit-call score of the fitted dose curve at least 0.9, where 1 is the maximum; inactive means score below 0.9); settings: actives raise or lower the signal
# Outline: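 H295R human adrenal cells, forskolin-prestimulated (10 uM, 48 h), then exposed to test chemical in 0.1% DMSO for 48 h. 17alpha-hydroxypregnenolone in medium measured by HPLC-MS/MS after MTBE extraction; bidirectional fit versus DMSO, concentrations not MTC-filtered.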
# [6] = CEETOX_H295R_OHPROG_noMTC: CeeTox H295R High-throughput Steroidogenesis Assay for OH-Progesterone (OHPROG), maximum tolerated concentration (MTC) filtered results only (AID 2283914; active means hit-call score of the fitted dose curve at least 0.9, where 1 is the maximum; inactive means score below 0.9); settings: actives raise or lower the signal
# Outline: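 H295R human adrenal cells prestimulated 48 h with 10 uM forskolin, then exposed 48 h to test chemical (0.1% DMSO final). Medium 17alpha-hydroxyprogesterone extracted with MTBE, quantified by HPLC-MS/MS; bidirectional fit versus DMSO, concentrations not MTC-filtered.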
# [7] = CEETOX_H295R_CORTISOL_noMTC: CeeTox H295R High-throughput Steroidogenesis Assay for Cortisol, maximum tolerated concentration (MTC) filtered results only (AID 2283916; active means hit-call score of the fitted dose curve at least 0.9, where 1 is the maximum; inactive means score below 0.9); settings: actives raise or lower the signal
# Outline: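 H295R adrenal cells were pre-stimulated 48 h with 10 uM forskolin, then exposed 48 h to test chemical in 0.1% DMSO. Medium cortisol was measured by MTBE extraction and HPLC-MS/MS; bidirectional fit versus DMSO, concentrations not MTC-filtered.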
# [8] = CEETOX_H295R_CORTIC_noMTC: CeeTox H295R High-throughput Steroidogenesis Assay for Corticosterone (CORTIC), maximum tolerated concentration (MTC) filtered results only (AID 2283917; active means hit-call score of the fitted dose curve at least 0.9, where 1 is the maximum; inactive means score below 0.9); settings: actives raise or lower the signal
# Outline: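 H295R, 10 uM forskolin prestim 48 h → test chem (0.1% DMSO final) 48 h → media MTBE extraction → HPLC-MS/MS corticosterone. Bidirectional fit vs DMSO baseline; no MTT-based MTC filtering.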
# [9] = CEETOX_H295R_DOC_noMTC: CeeTox H295R High-throughput Steroidogenesis Assay for DOC, maximum tolerated concentration (MTC) filtered results only (AID 2283918; active means hit-call score of the fitted dose curve at least 0.9, where 1 is the maximum; inactive means score below 0.9); settings: actives raise or lower the signal
# Outline: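 H295R cells prestimulated 48 h with 10 uM forskolin, then exposed 48 h to test chemical (0.1% DMSO final). Medium 11-deoxycorticosterone extracted with MTBE, quantified by HPLC-MS/MS; bidirectional fit versus DMSO, concentrations not MTC-filtered.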
# [10] = CEETOX_H295R_PROG_noMTC: CeeTox H295R High-throughput Steroidogenesis Assay for Progesterone (PROG), maximum tolerated concentration (MTC) filtered results only (AID 2283920; active means hit-call score of the fitted dose curve at least 0.9, where 1 is the maximum; inactive means score below 0.9); settings: actives raise or lower the signal
# Outline: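 H295R human adrenal cells were prestimulated 48 h with 10 uM forskolin, then exposed 48 h to test chemical (0.1% DMSO final). Progesterone in medium was quantified by HPLC-MS/MS; bidirectional fitting versus DMSO, concentrations not MTC-filtered.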
# [11] = tested on: DIO2 (gene 1734); test: CCTE_GLTED_hDIO2: CCTE's human Deiodinase 2 (DIO2) Inhibition Assay, Great Lakes Toxicology and Ecology Division (GLTED) Lab (AID 2284050)
# Outline: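 In this cell-free test, chemicals are exposed to human deiodinase type 2 for 3 hours. Released iodide is determined spectrophotometrically via the Sandell-Kolthoff method, and signal loss relative to DMSO is fitted.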
# [12] = tested on: DIO3 (gene 1735); test: CCTE_GLTED_hDIO3: CCTE's human Deiodinase 3 (DIO3) Inhibition Assay, Great Lakes Toxicology and Ecology Division (GLTED) Lab (AID 2284055);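 further: potency is for inhibition seen as loss of released iodide signal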
# Outline: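 Enzyme activity is tracked as iodide release from substrate by recombinant human DIO3 over 3 h with chemical present. A second Sandell-Kolthoff step converts iodide to an absorbance signal, fitted relative to DMSO.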
# [13] = STM_H9_NormalizedViability: Cytotoxicity Assessment at 120 hours in the Stemina devTOX quickPredict H9 human embryonic stem cell (hESC)-based Assay (AID 2283784)
# Outline: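 Chemicals are tested blinded on H9 human embryonic stem cells in the pluripotent state, with medium exchanged daily. After background correction, fluorescence from CellTiter-Fluor is scaled against 0.1% DMSO wells, and decreases are scored.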
# [14] = tested on: Sodium/Iodide Symporter (NIS), SLC5A5 (gene 6528); test: CPHEA_Stoker_NIS_Inhibition_RAIU: CPHEA's Radioactive Iodide Uptake (RAIU) Assay for Sodium/Iodide Symporter (NIS) Inhibition, Stoker and Laws Labs (AID 2283841)
# Outline: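 Iodide uptake through human NIS is measured in an engineered HEK293T line. Cells take up 125I (329pM final) for 2 hours at room temperature alongside chemicals at 0.001–100uM. Retained radioactivity is counted, and the signal is expressed against DMSO controls.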
# [15] = read-out: Monocyte Chemoattractant Protein-1 (MCP1), CCL2 (gene 6347); test: BSK_IMphg_MCP1: BioMAP Diversity Plus: IMphg Assay for Monocyte Chemoattractant Protein-1 (MCP1) Biomarker Activity (AID 2284253; active means hit-call score of the fitted dose curve at least 0.9, where 1 is the maximum; inactive means score below 0.9); settings: primary human endothelial cells with macrophages
# Outline: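 Human venular endothelial cells co-cultured with macrophages; MCP-1 measured by ELISA 24 hours post-dose and fitted against DMSO. Cytotoxicity monitored by SRB total-protein staining in parallel cultures.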
# [16] = TOX21_PR_BLA_Followup_Antagonist_viability: Viability Assessment in the Tox21 HEK293 Progesterone Receptor (PR) Antagonism Beta-lactamase Follow-Up Assay (AID 2283936);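 further: hits lower the luminescence signal meaning cytotoxicity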
# Outline: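 PR-UAS-bla HEK293T cells (3,000/well, 2% charcoal-stripped FBS) given compound plus R5020 agonist, 16 h at 37C. CellTiter-Glo added after bla read, 30 min at room temperature; luminescence loss indicates cytotoxicity.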
# [17] = biological target: PGR (gene 5241) (UniProt P06401); test: TOX21_PR_LUC_Followup_Antagonist: Tox21 HEK293 Progesterone Receptor (PR) Antagonism Luciferase Follow-Up Assay (AID 2283938);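 further: curve fitted upward as signal gain over DMSO baseline despite antagonist label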
# Outline: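 Luminescence from ONE-Glo reagent, measured after 30 min at room temperature, served as readout. Cells (HEK293 carrying PR-A-luc) had been treated 16 h at 37C with DMSO-dissolved compounds. Activity was fitted against DMSO controls.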
# [18] = biological target: THRB (gene 7068) (UniProt P10828); test: TOX21_TRB_BLA_Antagonist_Followup_ratio: Tox21 Thyroid Hormone Receptor beta Antagonism Beta-lactamase (BLA) Follow-Up Assay, Ratio (AID 2283958)
# Outline: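 In this antagonist-mode follow-up, a stably integrated GAL4-TRβ LBD fusion drives a UAS-beta-lactamase reporter in HEK293T cells. Loss of ratio signal relative to DMSO after 18 h treatment indicates activity; parallel CellTiter-Glo flags cytotoxicity.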
# [19] = biological target: THRA (gene 7067) (UniProt P10827); test: TOX21_TRA_COA_Antagonist_Followup_ratio: Tox21 Thyroid Hormone Receptor alpha Antagonism through Coactivator Recruitment Follow-Up Assay, Ratio (AID 2283953)
# Outline: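 This follow-up to the GH3 luciferase screen checks specificity in a cell-free format. It measures SRC-2 coactivator peptide binding to TRα LBD by TR-FRET and scores loss of ratio signal relative to DMSO.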
# [20] = biological target: THRB (gene 7068) (UniProt P10828); test: TOX21_TRB_COA_Antagonist_Followup_ratio: Tox21 Thyroid Hormone Receptor beta Antagonism through Coactivator Recruitment Follow-Up Assay, Ratio (AID 2283967)
# Outline: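 Cell-free TR-FRET coactivator recruitment with GST-tagged TRβ LBD (5.0 nM) and fluorescein-labeled SRC-2 peptide (200 nM) detected by terbium anti-GST antibody (2 nM). The 520:495 nm emission ratio was normalized to DMSO (0%) and T3 (100%).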
# Chain of THRB (gene 7068) (P10828 whole entry, looked up, the tested form may be a part): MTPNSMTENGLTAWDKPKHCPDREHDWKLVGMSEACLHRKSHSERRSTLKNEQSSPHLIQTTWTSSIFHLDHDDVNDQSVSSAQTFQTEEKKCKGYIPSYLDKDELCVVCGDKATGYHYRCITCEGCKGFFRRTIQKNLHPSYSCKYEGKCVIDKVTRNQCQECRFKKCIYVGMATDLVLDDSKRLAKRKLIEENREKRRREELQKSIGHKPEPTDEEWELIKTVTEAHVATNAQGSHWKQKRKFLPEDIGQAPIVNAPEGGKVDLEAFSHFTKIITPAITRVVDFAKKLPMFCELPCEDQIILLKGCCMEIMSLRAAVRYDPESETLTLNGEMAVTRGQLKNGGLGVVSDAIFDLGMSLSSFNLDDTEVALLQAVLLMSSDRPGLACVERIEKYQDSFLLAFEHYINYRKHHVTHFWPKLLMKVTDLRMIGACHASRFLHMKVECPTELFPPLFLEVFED
# Chain of THRA (gene 7067) (P10827 whole entry, looked up, the tested form may be a part): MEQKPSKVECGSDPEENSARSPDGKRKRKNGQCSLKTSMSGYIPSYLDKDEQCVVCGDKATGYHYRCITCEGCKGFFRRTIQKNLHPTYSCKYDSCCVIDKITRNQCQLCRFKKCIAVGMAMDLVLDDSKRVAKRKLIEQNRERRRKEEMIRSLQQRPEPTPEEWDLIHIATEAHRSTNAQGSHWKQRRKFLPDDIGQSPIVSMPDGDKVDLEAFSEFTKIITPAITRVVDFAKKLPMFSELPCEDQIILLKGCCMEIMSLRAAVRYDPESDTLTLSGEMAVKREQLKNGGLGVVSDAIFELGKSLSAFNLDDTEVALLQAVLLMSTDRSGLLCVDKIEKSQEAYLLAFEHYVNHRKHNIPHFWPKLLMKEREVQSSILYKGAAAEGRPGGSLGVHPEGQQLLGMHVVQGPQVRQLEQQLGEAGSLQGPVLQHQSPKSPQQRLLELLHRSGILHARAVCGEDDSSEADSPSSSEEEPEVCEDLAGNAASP
# Chain of PGR (gene 5241) (P06401 whole entry, looked up): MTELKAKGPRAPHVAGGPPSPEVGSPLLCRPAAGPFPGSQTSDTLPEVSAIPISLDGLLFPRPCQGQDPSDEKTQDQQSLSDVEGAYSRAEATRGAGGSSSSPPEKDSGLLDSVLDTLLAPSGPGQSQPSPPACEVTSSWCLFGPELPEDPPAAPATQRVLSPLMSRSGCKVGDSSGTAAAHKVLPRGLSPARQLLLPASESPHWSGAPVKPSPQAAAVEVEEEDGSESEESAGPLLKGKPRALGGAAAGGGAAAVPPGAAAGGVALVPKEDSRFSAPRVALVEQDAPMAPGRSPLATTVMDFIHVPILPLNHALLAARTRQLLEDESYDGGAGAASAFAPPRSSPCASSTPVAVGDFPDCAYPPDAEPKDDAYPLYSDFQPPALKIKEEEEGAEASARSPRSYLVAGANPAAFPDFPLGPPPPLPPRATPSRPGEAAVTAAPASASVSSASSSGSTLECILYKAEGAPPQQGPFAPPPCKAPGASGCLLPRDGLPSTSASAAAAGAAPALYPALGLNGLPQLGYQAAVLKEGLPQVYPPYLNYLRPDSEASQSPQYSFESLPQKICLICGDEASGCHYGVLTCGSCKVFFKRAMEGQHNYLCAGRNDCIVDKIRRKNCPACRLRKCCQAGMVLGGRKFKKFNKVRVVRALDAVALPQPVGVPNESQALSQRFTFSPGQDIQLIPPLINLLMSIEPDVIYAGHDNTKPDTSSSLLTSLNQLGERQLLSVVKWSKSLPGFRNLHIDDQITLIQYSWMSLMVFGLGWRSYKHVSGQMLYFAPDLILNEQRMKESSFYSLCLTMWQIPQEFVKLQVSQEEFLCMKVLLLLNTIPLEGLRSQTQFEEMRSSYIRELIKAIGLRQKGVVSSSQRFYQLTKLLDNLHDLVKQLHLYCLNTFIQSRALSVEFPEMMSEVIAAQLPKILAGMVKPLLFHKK
# Chain of human CYP2C9, CYP2C9 (gene 1559) (P11712 whole entry, looked up): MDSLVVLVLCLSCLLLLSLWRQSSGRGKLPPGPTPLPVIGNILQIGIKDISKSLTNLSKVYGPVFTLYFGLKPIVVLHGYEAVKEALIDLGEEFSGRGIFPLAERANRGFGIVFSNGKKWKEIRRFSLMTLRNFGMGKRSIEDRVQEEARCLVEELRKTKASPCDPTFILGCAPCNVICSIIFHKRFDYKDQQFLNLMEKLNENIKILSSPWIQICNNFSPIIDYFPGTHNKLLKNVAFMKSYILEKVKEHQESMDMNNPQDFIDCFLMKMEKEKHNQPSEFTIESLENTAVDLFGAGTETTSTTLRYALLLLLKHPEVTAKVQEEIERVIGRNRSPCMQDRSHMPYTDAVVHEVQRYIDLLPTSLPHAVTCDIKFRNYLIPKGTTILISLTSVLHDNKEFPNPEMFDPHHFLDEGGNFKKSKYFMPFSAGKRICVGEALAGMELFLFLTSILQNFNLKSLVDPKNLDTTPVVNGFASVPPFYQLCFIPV
# Chain of human Peroxisome Proliferator-activated Receptor alpha (PPARa), PPARA (gene 5465) (Q07869 whole entry, looked up): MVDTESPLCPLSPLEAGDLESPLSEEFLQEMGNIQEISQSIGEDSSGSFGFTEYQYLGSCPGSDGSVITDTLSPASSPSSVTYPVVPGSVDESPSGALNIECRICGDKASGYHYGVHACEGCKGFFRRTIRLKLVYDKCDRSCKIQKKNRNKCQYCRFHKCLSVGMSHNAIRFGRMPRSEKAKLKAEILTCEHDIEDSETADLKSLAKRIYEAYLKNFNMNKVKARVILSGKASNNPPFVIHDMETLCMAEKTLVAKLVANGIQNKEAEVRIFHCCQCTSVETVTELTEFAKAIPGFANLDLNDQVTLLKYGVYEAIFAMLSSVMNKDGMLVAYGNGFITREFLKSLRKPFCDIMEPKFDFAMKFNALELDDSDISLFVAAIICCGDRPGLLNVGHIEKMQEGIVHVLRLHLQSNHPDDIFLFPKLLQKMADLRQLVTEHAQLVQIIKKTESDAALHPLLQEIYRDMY
smiles,measurement,setting,value
Sc1nc2ccccc2s1,AC50,[1],1.9 µM (active)
same,AC50,[2],5 µM (active)
same,outcome,[3],inactive
same,outcome,[4],inactive
same,outcome,[5],inactive
same,outcome,[6],inactive
same,outcome,[7],inactive
same,outcome,[8],inactive
same,outcome,[9],inactive
same,outcome,[10],inactive
same,outcome,[11],inactive
same,AC50,[12],61.3 µM (active)
Oc1cccc2ccccc12,outcome,[13],inactive
OC(C(F)(F)F)(C(F)(F)F)C(O)(C(F)(F)F)C(F)(F)F,outcome,[14],inactive
same,AC50,[15],22.4 µM (active) and 22.6 µM (active)
Oc1ccc2c(c1)Cc1ccccc1-2,outcome,[16],inactive
same,AC50,[17],38.1 µM (active)
Cc1oc(C)c(C(=O)Nc2ccccc2)c1C,outcome,[18],inactive
CC(O)(c1ccc(Cl)cc1)c1ccc(Cl)cc1,outcome,[16],inactive
same,AC50,[17],61.6 µM (active)
O=[Se](O)O,AC50,[19],34.4 µM (active)
same,AC50,[18],1.64 µM (active)
same,AC50,[20],31.7 µM (active)
CO[C@H]1C[C@@H]2CC[C@@H](C)[C@@](O)(O2)C(=O)C(=O)N2CCCC[C@H]2C(=O)O[C@H]([C@H](C)C[C@@H]2CC[C@@H](O)[C@H](OC)C2)CC(=O)[C@H](C)/C=C(\C)[C@@H](O)[C@@H](OC)C(=O)[C@H](C)C[C@H](C)\C=C/C=C/C=C/1C,outcome,[19],inactive
same,outcome,[20],inactive
